GCN5L2 inh = blocks human GCN5L2 histone acetyltransferase | Q92830 | GCN5L2 HAT assay, ThioGlo1 CoA-SH fluorescence | Potency, µM (titrated, usually from 58.9 µM), hits mostly inhibitors | 0.21% of 390,000 active
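Free CoA generated was detected with ThioGlo1 (50uM) fluorescence at Ex340nm/Em540nm, read immediately and after 20 min at room temperature. Enzyme, 20 nM in HEPES pH 7.5 buffer, saw compounds 15 min before adding 75uM H3(1-25) peptide and 70uM acetyl-CoA.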
DT40 TDP1 no CPT = qHTS for Inhibitors of human tyrosyl-DNA phosphodiesterase 1 (TDP1): qHTS in cells in absence of CPT; AID 686978, 2013; Potency, µM (series often up to 46.2 µM), hits mostly inhibitors; 15% of 420,000 active; DT40 Tdp1-/- hTDP1 cells, no CPT, ATP luminescence, 48 h; further: nearly all actives have a fitted effect of over 55% in size
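Stably hTDP1-transfected Tdp1-null chicken DT40 cells were treated with library compounds minus camptothecin and grown for at least 48 hr at 37 °C, after which cellular ATP was quantified by luminescence.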
DT40 TDP1 CPT = DT40-hTDP1 cell growth loss with CPT. 12% of 420,000 active. chicken DT40 Tdp1-/-;hTDP1 cells + 20 nM CPT, ATP luminescence, 48 h. Potency, µM (top dose mostly 46.2 µM), actives largely listed as inhibitors. AID 686979; further: nearly all actives have a fitted effect of over 55% in size
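Chicken DT40 Tdp1-/- cells stably complemented with human TDP1 were seeded at 400 cells/well in medium containing 20 nM camptothecin, exposed to pin-transferred compounds, and grown at 37 °C for at least 48 hr. Viability was read as ATP luminescence.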
PLK1 PBD block = blocks phosphopeptide binding to human PLK1 polo-box domain; Plk1 PBD binding of FITC phosphopeptide, fluorescence polarization; Potency, µM, actives largely listed as inhibitors; 2.8% of 360,000 active; further: series mostly up to about 57 µM; nearly all actives have a fitted effect of over 65% in size
Target sequence (P53350 whole entry, looked up, the tested form may be a part): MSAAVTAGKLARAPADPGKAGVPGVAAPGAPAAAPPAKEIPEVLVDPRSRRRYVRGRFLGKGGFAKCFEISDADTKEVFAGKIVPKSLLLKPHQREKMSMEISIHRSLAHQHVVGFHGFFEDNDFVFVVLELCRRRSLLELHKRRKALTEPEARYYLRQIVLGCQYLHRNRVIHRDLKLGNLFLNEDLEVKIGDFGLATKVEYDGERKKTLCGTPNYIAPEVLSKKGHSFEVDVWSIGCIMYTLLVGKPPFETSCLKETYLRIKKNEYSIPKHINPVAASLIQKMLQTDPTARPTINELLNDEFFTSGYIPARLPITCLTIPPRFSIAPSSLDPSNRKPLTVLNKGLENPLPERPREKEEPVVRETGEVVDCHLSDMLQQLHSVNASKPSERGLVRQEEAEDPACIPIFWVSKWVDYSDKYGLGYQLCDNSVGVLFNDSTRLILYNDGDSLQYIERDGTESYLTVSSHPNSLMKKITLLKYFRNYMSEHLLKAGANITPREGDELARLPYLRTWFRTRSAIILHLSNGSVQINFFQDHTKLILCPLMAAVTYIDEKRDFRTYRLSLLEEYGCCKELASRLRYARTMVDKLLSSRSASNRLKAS
VDR inhibitor = inhibitors of human vitamin D receptor | P11473 | VDR-SRC2-3 peptide fluorescence polarization, 2 h | Potency, µM, most hits filed as inhibitors | 0.93% of 400,000 active
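Fluorescence polarization assay measuring small-molecule disruption of VDR binding to the coregulator peptide SRC2-3. Compounds were pin-transferred (23 nl) into the reagent mix and incubated 2 h at room temperature before reading.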
TDP1 block = inhibitors of human tyrosyl-DNA phosphodiesterase TDP1; Potency, µM (doses to about 130 µM), hits mostly inhibitors; recombinant TDP1, AlphaScreen DNA substrate cleavage; 0.28% of 350,000 active; further: nearly all actives have a fitted effect of over 40% in size
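Recombinant human Tdp1 (E. coli-expressed, 1 nM final) preincubated with compounds 15 min at room temperature, then 5'-biotin/3'-phosphotyrosine-FITC DNA substrate (15 nM final) added for 5 min. AlphaScreen beads (10 ug/ml final) added 10 min; cleavage lowers signal.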
Hits are given with their value; [ ] = dose if it differs, or a comment. Only some compounds are listed: those with a hit (about 18% of all), similar ones and a draw of the others. The call rests on the fitted dose curve; in most records, active means well fitted curve in the direction sought with a large enough effect; inconclusive means small, poorly fitted or top-dose-only effect, or another doubt; inactive means no such curve, though single readings can be large; an effect the other way counts as inactive or inconclusive.

What do the screens show for `CCC1=C(OC(=O)N(CC)CC)N2C(=O)OC(=NCCc3c[nH]c4ccccc34)[C@]2(Cc2ccccc2)[C@H]2C1=CC[C@H]1C(=O)N(CC(=O)OC)C(=O)[C@H]12`?
GCN5L2 inh: inactive; DT40 TDP1 no CPT: inconclusive; DT40 TDP1 CPT: inconclusive; PLK1 PBD block: inactive; VDR inhibitor: inactive; TDP1 block: inactive

Results for Cc1cc(/C([O-])=C(/C(=S)Nc2ccc(F)cc2)[n+]2ccccc2)c(C)n1Cc1ccccc1Cl ?
GCN5L2 inh: inactive; DT40 TDP1 no CPT: 23µM; DT40 TDP1 CPT: 21µM; PLK1 PBD block: inactive; VDR inhibitor: inactive; TDP1 block: inactive

What do the screens show for `Cn1c(=O)c2cc(NC(=O)NCc3ccc(F)cc3)ccc2n1C`?
DT40 TDP1 no CPT: inactive; DT40 TDP1 CPT: inactive; PLK1 PBD block: inactive

What do the screens show for `COc1ccc(C(=O)NCC(c2ccc3c(c2)OCO3)N2CCN(c3ccccc3F)CC2)cc1` (centres undefined)?
GCN5L2 inh: inactive; DT40 TDP1 no CPT: 5.2µM; DT40 TDP1 CPT: 7.3µM; VDR inhibitor: inactive; TDP1 block: inactive

Results for Cc1ccccc1NC(=O)CN1C(=O)C2C3CC(C(Br)C3Br)C2C1=O (centres undefined) ?
GCN5L2 inh: inactive; DT40 TDP1 no CPT: 16µM; DT40 TDP1 CPT: inconclusive; PLK1 PBD block: 4.7µM; VDR inhibitor: 79µM; TDP1 block: inactive

Results for COc1cc(C(=O)N2CCN(C(=O)c3cc(-c4ccccc4)n[nH]3)CC2)cc(OC)c1OC ?
GCN5L2 inh: inactive; DT40 TDP1 no CPT: inactive; DT40 TDP1 CPT: inactive; PLK1 PBD block: inactive; VDR inhibitor: inactive; TDP1 block: inactive

Results for Cc1cc(NC(=O)c2cccc(Br)c2)n[nH]1 ?
GCN5L2 inh: inactive; DT40 TDP1 no CPT: inactive; DT40 TDP1 CPT: inactive; PLK1 PBD block: inactive; VDR inhibitor: inactive; TDP1 block: inactive

Results for COc1ccc2c(CNCc3ccc(Cl)cc3)c(C(=O)O)n(Cc3ccccc3C)c2c1 ?
GCN5L2 inh: inactive; DT40 TDP1 no CPT: 1.16µM; DT40 TDP1 CPT: 2.31µM; VDR inhibitor: inactive; TDP1 block: inactive

How did CC(C)c1cc(C(=O)NCc2ccccc2)no1 do in these assays?
GCN5L2 inh: inactive; DT40 TDP1 no CPT: inactive; DT40 TDP1 CPT: inactive; VDR inhibitor: inactive; TDP1 block: inactive

Results for Cn1cccc1C(=O)C(=O)Nc1ccccc1C(F)(F)F ?
GCN5L2 inh: inactive; DT40 TDP1 no CPT: inactive; DT40 TDP1 CPT: inactive; PLK1 PBD block: inactive; VDR inhibitor: inactive; TDP1 block: inactive

What do the screens show for `COc1ccc(C2OC3C(CO)OC(n4cnc5c(=O)[nH]c(N)nc54)C3O2)cc1` (centres undefined)?
GCN5L2 inh: inactive; DT40 TDP1 no CPT: inactive; DT40 TDP1 CPT: inactive; VDR inhibitor: inactive; TDP1 block: inactive

How did CCOC(=O)Cc1csc(NC(=O)CSc2nc(N)c3c(C)c(C)sc3n2)n1 do in these assays?
GCN5L2 inh: inactive; DT40 TDP1 no CPT: inconclusive; DT40 TDP1 CPT: inconclusive; PLK1 PBD block: inactive; VDR inhibitor: inactive; TDP1 block: inactive

How did O=C(NCCc1ccc(Cl)cc1)C1CCN(c2ncccn2)CC1 do in these assays?
GCN5L2 inh: inactive; DT40 TDP1 no CPT: inactive; DT40 TDP1 CPT: inactive; PLK1 PBD block: inactive; VDR inhibitor: inactive; TDP1 block: inactive

Results for COc1ccccc1Nc1c2c(nc3ccc(NC(=O)/C=C/c4cccc(OC)c4OC)cc13)CCCC2 ?
GCN5L2 inh: inactive; DT40 TDP1 no CPT: 4.1µM; DT40 TDP1 CPT: 3.3µM; VDR inhibitor: inactive; TDP1 block: inactive

What do the screens show for `CCCCNC(=S)N/N=C1\C(=O)c2cccc3cccc1c23`?
GCN5L2 inh: inactive[0.501 µM]; DT40 TDP1 no CPT: 26µM; DT40 TDP1 CPT: inconclusive; PLK1 PBD block: inactive; VDR inhibitor: inactive; TDP1 block: inactive

How did CCN1C(=O)[C@@H]2[C@@H](c3ccc(SC4CCCCC4)cc3)N3CCCC[C@@]3(C(=O)OC)[C@@H]2C1=O do in these assays?
GCN5L2 inh: inactive; DT40 TDP1 no CPT: inconclusive; DT40 TDP1 CPT: inconclusive; PLK1 PBD block: inactive; VDR inhibitor: inactive; TDP1 block: inactive

What do the screens show for `COc1ccc(C2(CNC(=O)c3cccc([N+](=O)[O-])c3)CCCCC2)cc1OC`?
GCN5L2 inh: inactive; DT40 TDP1 no CPT: 10µM; DT40 TDP1 CPT: 16µM; PLK1 PBD block: inactive; VDR inhibitor: inactive; TDP1 block: inactive

Results for Cn1cnc2c(cnn2C)c1=N ?
DT40 TDP1 no CPT: inactive; DT40 TDP1 CPT: inactive; PLK1 PBD block: inactive; VDR inhibitor: inactive

How did Fc1ccc(NC(=S)NN=C2CCCCCC2)cc1 do in these assays?
GCN5L2 inh: inactive; DT40 TDP1 no CPT: inconclusive; DT40 TDP1 CPT: inconclusive; PLK1 PBD block: inactive; VDR inhibitor: inactive; TDP1 block: inactive

Results for COc1ccccc1CN(C)C(=O)c1cc(-c2cc(OC)c(OC)c(OC)c2)nc2ccccc12 ?
GCN5L2 inh: inactive; DT40 TDP1 no CPT: 10µM; DT40 TDP1 CPT: 23µM; PLK1 PBD block: inactive; VDR inhibitor: inactive; TDP1 block: inactive

How did CN(Cc1cccnc1)C(=O)Cc1ccc(NS(=O)(=O)c2cccc(C(F)(F)F)c2)cc1 do in these assays?
GCN5L2 inh: inactive; DT40 TDP1 no CPT: inconclusive; DT40 TDP1 CPT: inactive; PLK1 PBD block: inactive; VDR inhibitor: inactive; TDP1 block: inactive

How did CCc1nn2c(=O)cc(COC(=O)c3cccc(NC(=O)COc4ccccc4F)c3)nc2s1 do in these assays?
GCN5L2 inh: inactive; DT40 TDP1 no CPT: inconclusive; DT40 TDP1 CPT: 18µM; VDR inhibitor: inactive; TDP1 block: inactive

Results for Cc1c(C)n2c(SCC(=O)N3CCCCC3)nnc2[nH]c1=O ?
GCN5L2 inh: inactive; DT40 TDP1 no CPT: inactive; DT40 TDP1 CPT: inactive; PLK1 PBD block: inactive; VDR inhibitor: inactive

What do the screens show for `CCOc1ccc(N(C)C(=O)CS(=O)(=O)c2cccc3nsnc23)cc1`?
GCN5L2 inh: inactive; DT40 TDP1 no CPT: inconclusive; DT40 TDP1 CPT: inactive; VDR inhibitor: inactive; TDP1 block: inactive

What do the screens show for `CS(=O)(=O)N(CC(=O)NCCSCc1ccccc1)c1cc(C(F)(F)F)ccc1Cl`?
GCN5L2 inh: inactive; DT40 TDP1 no CPT: 15µM; DT40 TDP1 CPT: 21µM; VDR inhibitor: inactive

Results for CCOC(=O)c1nc(N2CCN(C(=O)OCC)CC2)c2c3c(sc2n1)CCCC3 ?
GCN5L2 inh: inactive; DT40 TDP1 no CPT: 25.9µM; DT40 TDP1 CPT: 16.4µM; PLK1 PBD block: inactive; VDR inhibitor: inactive; TDP1 block: inactive

What do the screens show for `CC(NC(=O)c1cccs1)c1ccccc1` (centres undefined)?
DT40 TDP1 no CPT: inactive; DT40 TDP1 CPT: inactive; PLK1 PBD block: inactive; VDR inhibitor: inactive

How did O=C(c1cc2ccccc2o1)N1CCN(CCOc2ccccc2)CC1 do in these assays?
GCN5L2 inh: inactive; DT40 TDP1 no CPT: inconclusive; DT40 TDP1 CPT: inconclusive; PLK1 PBD block: inactive; VDR inhibitor: inactive; TDP1 block: inactive

High-throughput results (PubChem BioAssay)
